Data reported in the supplement of paper PMC7411054.

How the values were obtained:
Details in all cases: treatment time: 24 h
[1] = tested on: A549-ACTB-RAB5A; assay: lowest phenotypically active concentration; higher = less potent
Summary of the method: (§1)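 After 24 h at 0.3, 1, 3 or 9 µM, with four wells per treatment, fifteen gene-edited A549, HepG2 and WPMY1 reporter lines carrying BFP, GFP and RFP/FusionRed were imaged live. Each well's live-cell features were expressed relative to solvent control wells. Deviation required ≥3 of 4 wells past the 95th percentile of control Euclidean distances, and reproducibility a median replicate Pearson correlation over the 95th percentile of non-replicates. Phenotypic activity rested on both.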

[2] = tested on: A549-GM130-SQSTM1; assay: as above
Summary of the method: as §1

[3] = tested on: HepG2-ACTB-RAB5A; assay: as above
Summary of the method: as §1

[4] = tested on: A549-ACTB-RAB5A; assay: phenotypically active (imaging signature differs from DMSO and reproducible) at any of 0.3-9 uM (binary (1 = active, 0 = inactive)); higher = active
Summary of the method: as §1

[5] = tested on: A549-CANX-COX4; assay: as above
Summary of the method: as §1

[6] = tested on: A549-GM130-SQSTM1; assay: as above
Summary of the method: as §1

[7] = tested on: A549-TP53BP1-CLTA; assay: as above
Summary of the method: as §1

[8] = tested on: A549-TUBA1B-RELA; assay: as above
Summary of the method: as §1

[9] = tested on: HepG2-ACTB-RAB5A; assay: as above
Summary of the method: as §1

[10] = tested on: HepG2-CANX-COX4; assay: as above
Summary of the method: as §1

[11] = tested on: HepG2-GM130-SQSTM1; assay: as above
Summary of the method: as §1

[12] = tested on: HepG2-TP53BP1-CLTA; assay: as above
Summary of the method: as §1

[13] = tested on: HepG2-TUBA1B-RELA; assay: as above
Summary of the method: as §1

[14] = tested on: WPMY1-ACTB-RAB5A; assay: as above
Summary of the method: as §1

[15] = tested on: WPMY1-CANX-COX4; assay: as above
Summary of the method: as §1

[16] = tested on: WPMY1-GM130-SQSTM1; assay: as above
Summary of the method: as §1

[17] = tested on: WPMY1-TP53BP1-CLTA; assay: as above
Summary of the method: as §1

[18] = tested on: WPMY1-TUBA1B-RELA; assay: as above
Summary of the method: as §1

[19] = tested on: A549-TUBA1B-RELA; assay: lowest phenotypically active concentration; higher = less potent
Summary of the method: as §1

[20] = tested on: HepG2-TP53BP1-CLTA; assay: as above
Summary of the method: as §1

Cc1nnc(-c2ccc3occ(-c4ccc(S(C)=O)cc4)c3c2)o1 (configuration not stated)
lowest phenotypically active concentration [1]: 9 µM | lowest phenotypically active concentration [2]: 9 µM | lowest phenotypically active concentration [3]: 9 µM | phenotypically active [4]: 1 (active) | phenotypically active [5]: 1 (active) | phenotypically active [6]: 1 (active) | phenotypically active [7]: 1 (active) | phenotypically active [8]: 0 (inactive) | phenotypically active [9]: 1 (active) | phenotypically active [10]: 1 (active) | phenotypically active [11]: 1 (active) | phenotypically active [12]: 0 (inactive) | phenotypically active [13]: 1 (active) | phenotypically active [14]: 1 (active) | phenotypically active [15]: 1 (active) | phenotypically active [16]: 1 (active) | phenotypically active [17]: 1 (active) | phenotypically active [18]: 0 (inactive)

Cc1cc(F)c(Nc2ncnc3cc(OCc4ccccc4)ccc23)cc1O
lowest phenotypically active concentration [1]: 9 µM | lowest phenotypically active concentration [2]: 9 µM | lowest phenotypically active concentration [19]: 9 µM | phenotypically active [4]: 1 (active) | phenotypically active [5]: 1 (active) | phenotypically active [6]: 1 (active) | phenotypically active [7]: 0 (inactive) | phenotypically active [8]: 1 (active) | phenotypically active [9]: 0 (inactive) | phenotypically active [10]: 0 (inactive) | phenotypically active [11]: 0 (inactive) | phenotypically active [12]: 0 (inactive) | phenotypically active [13]: 0 (inactive) | phenotypically active [14]: 0 (inactive) | phenotypically active [15]: 1 (active) | phenotypically active [16]: 0 (inactive) | phenotypically active [17]: 0 (inactive) | phenotypically active [18]: 1 (active)

CCc1cncnc1N1CCN(Cc2nc3cc(C(F)(F)F)ccc3[nH]2)CC1
lowest phenotypically active concentration [1]: 3 µM | lowest phenotypically active concentration [2]: 9 µM | lowest phenotypically active concentration [3]: 9 µM | lowest phenotypically active concentration [20]: 9 µM | phenotypically active [4]: 1 (active) | phenotypically active [5]: 1 (active) | phenotypically active [6]: 1 (active) | phenotypically active [7]: 0 (inactive) | phenotypically active [8]: 0 (inactive) | phenotypically active [9]: 1 (active) | phenotypically active [10]: 1 (active) | phenotypically active [11]: 1 (active) | phenotypically active [12]: 1 (active) | phenotypically active [13]: 1 (active) | phenotypically active [14]: 0 (inactive) | phenotypically active [15]: 0 (inactive) | phenotypically active [16]: 0 (inactive) | phenotypically active [17]: 0 (inactive) | phenotypically active [18]: 1 (active)

O=c1cc(-c2ccccc2)oc2c(O)c(O)ccc12 [7,8-Dihydroxyflavone]
lowest phenotypically active concentration [1]: 9 µM | lowest phenotypically active concentration [19]: 9 µM | lowest phenotypically active concentration [3]: 9 µM | phenotypically active [4]: 1 (active) | phenotypically active [5]: 1 (active) | phenotypically active [6]: 0 (inactive) | phenotypically active [7]: 0 (inactive) | phenotypically active [8]: 1 (active) | phenotypically active [9]: 1 (active) | phenotypically active [10]: 1 (active) | phenotypically active [11]: 1 (active) | phenotypically active [12]: 0 (inactive) | phenotypically active [13]: 0 (inactive) | phenotypically active [14]: 1 (active) | phenotypically active [15]: 1 (active) | phenotypically active [16]: 1 (active) | phenotypically active [17]: 0 (inactive) | phenotypically active [18]: 1 (active)

C/C(=N/NC(=N)N)c1ccc(NC(=O)Nc2ccc(/C(C)=N/NC(=N)N)cc2)cc1
lowest phenotypically active concentration [1]: 3 µM | lowest phenotypically active concentration [2]: 9 µM | lowest phenotypically active concentration [19]: 3 µM | lowest phenotypically active concentration [3]: 3 µM | lowest phenotypically active concentration [20]: 9 µM | phenotypically active [4]: 1 (active) | phenotypically active [5]: 1 (active) | phenotypically active [6]: 1 (active) | phenotypically active [7]: 0 (inactive) | phenotypically active [8]: 1 (active) | phenotypically active [9]: 1 (active) | phenotypically active [10]: 1 (active) | phenotypically active [11]: 1 (active) | phenotypically active [12]: 1 (active) | phenotypically active [13]: 1 (active) | phenotypically active [14]: 1 (active) | phenotypically active [15]: 1 (active) | phenotypically active [16]: 1 (active) | phenotypically active [17]: 0 (inactive) | phenotypically active [18]: 0 (inactive)

CN(C)c1ccc(/C=C2\C(=O)Nc3ccccc32)cc1
lowest phenotypically active concentration [1]: 9 µM | lowest phenotypically active concentration [2]: 3 µM | lowest phenotypically active concentration [19]: 9 µM | lowest phenotypically active concentration [20]: 9 µM | phenotypically active [4]: 1 (active) | phenotypically active [5]: 1 (active) | phenotypically active [6]: 1 (active) | phenotypically active [7]: 1 (active) | phenotypically active [8]: 1 (active) | phenotypically active [9]: 0 (inactive) | phenotypically active [10]: 0 (inactive) | phenotypically active [11]: 1 (active) | phenotypically active [12]: 1 (active) | phenotypically active [13]: 1 (active) | phenotypically active [14]: 1 (active) | phenotypically active [15]: 1 (active) | phenotypically active [16]: 1 (active) | phenotypically active [17]: 1 (active) | phenotypically active [18]: 0 (inactive)
